Potency and outcome data for 8 compounds are collected here from PubChem BioAssay (Tox21).

Structures are written as SMILES. Results filed as inconclusive are left out. Some compounds were tested as several samples or in several runs, with calls that do not always agree. Calls of active or inactive are those of the source. Unless noted, the call rests on the fitted dose curve; in most records, active means well fitted curve in the direction sought with a large enough effect in the repeat runs; inconclusive means weak or mixed curves; inactive means no such curve, though single readings can be large; an effect the other way counts as inactive or inconclusive.

Assay [1] is described as follows: qHTS assay to identify small molecule agonists of the peroxisome proliferator-activated receptor delta (PPARd) signaling pathway - cell viability counter screen (AID 743211). Further: nearly all actives have a fitted effect of over 55% in size. In a few lines: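 Viability of GeneBLAzer PPARd UAS-bla HEK293H cells was assessed after 17 h compound incubation at 37C, using CellTiter-Glo reagent added after the reporter read and luminescence recorded 30 min later.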
(In general: In qHTS, concentration-response curves come from the screen itself.)

Assay [2] deals with Peroxisome proliferator-activated receptor delta (Homo sapiens) (UniProt Q03181). Put plainly: qHTS assay to identify small molecule agonists of the peroxisome proliferator-activated receptor delta (PPARd) signaling pathway (AID 743212; calls by dose curve). In a few lines:
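Read-out: beta-lactamase FRET fluorescence after 2 h room-temperature incubation with LiveBLAzer B/G substrate. Cells were HEK293H carrying a UAS-bla reporter for PPARd, treated at 37 C with DMSO-dissolved compounds.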

Assay [3] can be described thus: qHTS assay to identify small molecule antagonists of the peroxisome proliferator-activated receptor delta (PPARd) signaling pathway - cell viability counter screen (AID 743213). Further: nearly all actives have a fitted effect of over 50% in size. The gist of the method: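 Cytotoxicity counter screen: CellTiter-Glo luminescence read 30 min after addition, in the same wells as the reporter assay. There, PPARd UAS-bla HEK293H cells (3000/well) were treated 17 h at 37 C with compound and 300 nM L165041.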

Assay [4] can be described thus: qHTS assay to identify small molecule agonists of the farnesoid-X-receptor (FXR) signaling pathway - cell viability counter screen (AID 743218). Further: nearly all actives have a fitted effect of over 45% in size. The gist of the method: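 Same-well cytotoxicity check on FXR-UAS-bla HEK 293T cells: 5 h attachment, 16 h compound at 37 C, CellTiter-Glo luminescence read at room temperature after 30 min.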
Assay [5] can be described thus: qHTS assay to identify small molecule antagonists of the farnesoid-X-receptor (FXR) signaling pathway - cell viability counter screen (AID 743221; active means well fitted cell-killing curve with a large enough effect in the repeat runs, not every such curve was filed as active; further: nearly all actives have a fitted effect of over 50% in size). In a few lines: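 Quantitative HTS of the Tox21 10K library run in parallel with the beta-lactamase reporter read. HEK 293T cells carrying a UAS-driven bla reporter got compound and 50 uM CDCA (final) for 16 h; ATP-based luminescence followed.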

The nature of assay [6]: qHTS assay to identify small molecule agonists of the vitamin D receptor (VDR) signaling pathway - cell viability counter screen (AID 743224). Further: series mostly up to about 63 µM; nearly all actives have a fitted effect of over 50% in size. The gist of the method:
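Counter screen for cytotoxicity: VDR-bla cells at 2,000 cells/well, 16 h compound exposure, then CellTiter-Glo luminescence after the beta-lactamase measurement.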

Assay [7] in a line: qHTS assay to identify small molecule antagonists of the vitamin D receptor (VDR) signaling pathway - cell viability counter screen (AID 743225). Further: nearly all actives have a fitted effect of over 50% in size. In a few lines:
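Cells (VDR-UAS-bla HEK 293T) are plated, rested 4 h at 37C, dosed with compound and 3 nM final 1-alpha,25-dihydroxy vitamin D3, and incubated 16 h. Viability is taken from CellTiter-Glo luminescence in the reporter wells.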

A short description of assay [8]: qHTS assay to identify small molecule agonists of the NFkB signaling pathway - cell viability counter screen (AID 1159515; calls by dose curve; further: series mostly up to about 61 µM; nearly all actives have a fitted effect of over 55% in size). In a few lines: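 Counter screen run alongside the NFkB-bla agonist assay: ME-180 reporter cells exposed to compounds for 5 hr, then lysed with CellTiter-Glo in the same wells. Luminescence, read after 30 min, reflects viable cells.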
Assay [9] in a line: qHTS assay to identify small molecule agonists of the endoplasmic reticulum stress response signaling pathway - cell viability counter screen (AID 1159517; calls by dose curve; further: nearly all actives have a fitted effect of over 50% in size; further: potency means the concentration at half of the fitted maximal effect). The gist of the method: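 Steps: seed 1,500 ESRE-bla HeLa cells per well; incubate overnight at 37 C, 5% CO2; add compounds in DMSO for 5 hr; run FRET substrate 2 hr RT; add CellTiter-Glo, wait 30 min, read luminescence.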

The nature of assay [10]: qHTS assay to identify small molecule antagonists of the retinoid-related orphan receptor gamma (ROR-gamma) signaling pathway - cell viability counter screen (AID 1159520). Further: nearly all actives have a fitted effect of over 50% in size. In a few lines:
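Tet-on ROR gamma CHO cells were given compounds for 2 hr, then doxycycline hyclate at 1 uM final, and incubated 16 hr at 37 C. Viability was measured as ATP content by CellTiter-Glo luminescence.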

Assay [11] addresses Nuclear receptor ROR-gamma (Homo sapiens) (UniProt P51449). Put plainly: qHTS assay to identify small molecule antagonists of the retinoid-related orphan receptor gamma (ROR-gamma) signaling pathway (AID 1159521; further: nearly all actives have a fitted effect of over 50% in size; further: potency means the concentration at half of the fitted maximal effect). In a few lines: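 RORγ antagonism is scored from reduced reporter luminescence in Tet-on CHO cells. Induction used 1 uM final doxycycline hyclate for 16 h at 37 C, following a 2 h compound exposure.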

Assay [12] can be described thus: qHTS assay to identify small molecule agonists of the AP-1 signaling pathway - cell viability counter screen (AID 1159525; calls by dose curve; further: nearly all actives have a fitted effect of over 55% in size). In a few lines: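 Same-well cytotoxicity counter screen of the Tox21 10K library in ME-180 cells. The readout is ATP-dependent luminescence after 5 h compound treatment. Data are normalised to DMSO and tetra n-octyl ammonium bromide controls.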

A short description of assay [13]: qHTS assay to identify small molecule agonists of the AP-1 signaling pathway (AID 1159526; calls by dose curve).
In assay [14] the target is Peroxisome proliferator-activated receptor delta (Homo sapiens) (UniProt Q03181). Put plainly: qHTS assay to identify small molecule antagonists of the peroxisome proliferator-activated receptor delta (PPARd) signaling pathway (AID 743215; active means well fitted inhibition curve with a large enough effect in the signal ratio in the repeat runs, not every such curve was filed as active; the % refers to the signal ratio;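 further: cells stimulated with agonist L165041 at 300 nM final during compound exposure; series mostly up to about 62 µM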). In a few lines:
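Screen format: qHTS, antagonist mode. HEK293H PPARd-bla cells received compound and 300 nM L165041 (final), 17 h, 37 C. Beta-lactamase detected via FRET substrate fluorescence, 2 h, room temperature.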

The target in assay [15] is Bile acid receptor (Homo sapiens) (UniProt Q96RI1). Nature of the assay: qHTS assay to identify small molecule antagonists of the farnesoid-X-receptor (FXR) signaling pathway (AID 743217; active means well fitted inhibition curve with a large enough effect in the signal ratio in the repeat runs, not every such curve was filed as active; the % refers to the signal ratio). In a few lines:
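Quantitative HTS, beta-lactamase reporter format: FXR-UAS-bla HEK 293T cells co-treated 16 h at 37 °C with compounds and 50 uM final chenodeoxycholic acid, then read by B/G FRET fluorescence.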

Assay [16] has the same target. Nature of the assay: qHTS assay to identify small molecule agonists of the farnesoid-X-receptor (FXR) signaling pathway (AID 743220; active means well fitted activation curve with a large enough effect in the signal ratio in the repeat runs, not every such curve was filed as active; the % refers to the signal ratio). The gist of the method: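 FXR-UAS-bla HEK 293T cells carrying a UAS-driven beta-lactamase reporter were plated for 5 h at 37C/5% CO2, then exposed to DMSO-dissolved Tox21 10K compounds for 16 h at 37C. A LiveBLAzer B/G FRET substrate was loaded for 2 h at room temperature before fluorescence reading.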

Assay [17] concerns the target Vitamin D3 receptor (Homo sapiens) (UniProt P11473). Nature of the assay: qHTS assay to identify small molecule agonists of the vitamin D receptor (VDR) signaling pathway (AID 743222; calls by dose curve). In a few lines: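 Using LiveBLAzer B/G FRET detection, agonism was scored in VDR-bla cells exposed overnight (16 h, 37C) to DMSO-dissolved compounds; substrate incubation was 2 h at room temperature.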

The target is the same in assay [18]. Nature of the assay: qHTS assay to identify small molecule antagonists of the vitamin D receptor (VDR) signaling pathway (AID 743223; active means well fitted inhibition curve with a large enough effect in the signal ratio in the repeat runs, not every such curve was filed as active; the % refers to the signal ratio). The gist of the method: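 Fluorescence from LiveBLAzer B/G FRET substrate, read after 2 h at room temperature, reflects beta-lactamase reporter activity in VDR-bla cells treated 16 h at 37C with compounds and agonist 1alpha,25-dihydroxyvitamin D3 (3 nM final).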

Assay [19] is described as follows: qHTS assay to identify small molecule agonists of the NFkB signaling pathway (AID 1159509; active means well fitted curve in the direction sought with a large enough effect in the signal ratio in the repeat runs, not every such curve was filed as active; the % refers to the signal ratio; further: series mostly up to about 61 µM). In a few lines:
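Beta-lactamase reporter assay run in quantitative high-throughput format on an NF-kB-responsive ME-180 line, with 5 hr compound treatment and a FRET-based blue/green fluorescence readout.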

Chain of Bile acid receptor (Homo sapiens) (Q96RI1 whole entry, looked up): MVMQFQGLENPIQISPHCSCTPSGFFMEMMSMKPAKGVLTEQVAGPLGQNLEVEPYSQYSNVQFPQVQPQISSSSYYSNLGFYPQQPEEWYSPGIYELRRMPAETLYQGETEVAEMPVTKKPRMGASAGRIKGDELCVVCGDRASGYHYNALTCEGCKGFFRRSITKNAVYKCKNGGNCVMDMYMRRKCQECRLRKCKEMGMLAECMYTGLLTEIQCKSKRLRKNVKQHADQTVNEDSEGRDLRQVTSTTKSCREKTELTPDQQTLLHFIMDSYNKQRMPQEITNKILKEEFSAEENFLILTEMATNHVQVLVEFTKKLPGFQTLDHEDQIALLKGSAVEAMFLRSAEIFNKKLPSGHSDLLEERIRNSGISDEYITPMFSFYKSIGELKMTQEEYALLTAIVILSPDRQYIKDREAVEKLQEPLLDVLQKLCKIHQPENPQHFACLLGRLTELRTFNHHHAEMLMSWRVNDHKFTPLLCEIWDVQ
Chain of Vitamin D3 receptor (Homo sapiens) (P11473 whole entry, looked up): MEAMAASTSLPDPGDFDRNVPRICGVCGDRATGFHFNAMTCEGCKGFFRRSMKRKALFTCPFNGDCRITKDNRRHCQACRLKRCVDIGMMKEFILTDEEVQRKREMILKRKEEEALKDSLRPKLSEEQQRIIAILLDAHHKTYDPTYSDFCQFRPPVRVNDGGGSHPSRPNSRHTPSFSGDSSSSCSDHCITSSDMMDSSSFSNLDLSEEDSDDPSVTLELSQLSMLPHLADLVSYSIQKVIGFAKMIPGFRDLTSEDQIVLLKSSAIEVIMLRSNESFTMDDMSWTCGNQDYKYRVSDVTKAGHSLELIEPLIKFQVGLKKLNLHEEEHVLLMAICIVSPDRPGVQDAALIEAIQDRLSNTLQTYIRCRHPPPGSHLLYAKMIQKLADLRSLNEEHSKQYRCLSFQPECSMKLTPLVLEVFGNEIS
Chain of Peroxisome proliferator-activated receptor delta (Homo sapiens) (Q03181 whole entry, looked up): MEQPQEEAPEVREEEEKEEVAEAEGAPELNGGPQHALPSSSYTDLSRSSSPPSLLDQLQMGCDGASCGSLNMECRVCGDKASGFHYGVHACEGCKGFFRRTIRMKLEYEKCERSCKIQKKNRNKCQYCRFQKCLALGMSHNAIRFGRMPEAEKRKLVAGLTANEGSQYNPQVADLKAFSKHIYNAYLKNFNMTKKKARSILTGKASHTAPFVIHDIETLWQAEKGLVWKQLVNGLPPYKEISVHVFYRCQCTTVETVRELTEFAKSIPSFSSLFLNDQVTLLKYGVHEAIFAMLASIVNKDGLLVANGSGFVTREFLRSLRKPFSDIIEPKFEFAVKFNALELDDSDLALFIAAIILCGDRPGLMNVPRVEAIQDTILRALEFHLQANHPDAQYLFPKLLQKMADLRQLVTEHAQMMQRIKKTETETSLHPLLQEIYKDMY

For `C/C=C/c1ccc(O)c(OC)c1`, the Potency result in assay [1], in [3], in [4], in [6], in assay [9] and in [11] was “inactive” throughout. Moreover, the Potency entry in [13] was “inactive”. Moreover, the outcome in assay [2], in [5], in assay [7], in assay [8], in assay [10] and in assay [12] was inactive.

As to `NC(=O)c1ccc([N+](=O)[O-])cc1Cl`, the Potency entry in [1], in [3], in [15], in [4], in assay [18] and in [6] was “inactive” throughout. The Potency entry in assay [9], in assay [11] and in assay [13] was “inactive” in each case. Also, the compound was classed as inactive in [2], in [14], in assay [16], in assay [5], in assay [17] and in [7]. For the same compound, the call in assay [19], in assay [8] and in assay [10] was inactive.

On to `CC(C)=CCC/C(C)=C/CO`, for which the Potency result in assay [1], in assay [3], in assay [15], in [4], in assay [18] and in assay [6] was “inactive” in each case. For the same compound, the Potency entry in [9], in [11] and in [13] was “inactive” each time. Besides, the result in assay [5], in [17], in assay [7], in [8] and in assay [10] was inactive.

As for `C#C[C@]1(O)CC[C@H]2[C@@H]3CCC4=CC(=O)CC[C@@H]4[C@H]3CC[C@@]21CC`, the Potency entry in assay [1], in assay [3], in assay [4], in assay [18], in assay [6] and in [9] was “inactive” throughout. For the same compound, the Potency result in assay [13] was “inactive”. In addition, the result in assay [2], in [14], in [5], in assay [17], in assay [7] and in assay [19] was inactive. The outcome in assay [8] and in assay [10] was inactive. The Potency in assay [11] is 48.6 µM (active) and inactive.

As for `CC1=C(/C=C/C(C)=C/C=C/C(C)=C/C(=O)O)C(C)(C)CCC1`, the Potency result in assay [1], in [3], in assay [4], in [18], in [6] and in [11] was “inactive” in each case. In [13], the Potency result is “inactive”. Besides, the outcome in [14], in assay [5], in assay [17], in [7], in [19] and in assay [8] was inactive. Further, the compound was classed as inactive in assay [10] and in [12]. For the same compound, the Potency in assay [9] is 43.7 µM (active).

`CCN(CC)CCOC(=O)c1ccc(N)cc1`: the Potency result in assay [1], in assay [3], in assay [4], in assay [18], in assay [6] and in [9] was “inactive” in each case. Further, the Potency entry in [11] and in assay [13] was “inactive” in each case. Also, the compound was classed as inactive in [5], in assay [17], in [7], in [19], in [8] and in assay [10]. In assay [12], the compound was called inactive.

Consider `N[C@@H](Cc1c[nH]c2ccc(O)cc12)C(=O)O`, for which the Potency entry in assay [1], in assay [3], in [4], in [18], in [6] and in [9] was “inactive” throughout. The Potency entry in [11] and in [13] was “inactive” each time. Moreover, the compound was called inactive in [2], in [14], in assay [5], in [17], in assay [7] and in assay [19]. Further, the outcome in assay [8] and in [10] was inactive.

For the compound `CCCCCCCCCCCCCC(=O)OC(C)C`, the Potency result in assay [1], in assay [3], in assay [15], in [4], in [18] and in [6] was “inactive” in each case. In addition, the Potency entry in [9], in assay [11] and in [13] was “inactive” in each case. Further, the call in assay [2], in [14], in [16], in assay [5], in assay [17] and in assay [7] was inactive. The call in assay [19], in [8] and in [10] was inactive.
